About 83,000 compounds went through this panel and 20% of them were active in at least one assay; those are over-represented in the sample as a whole.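 In brief: 96-well plates, 48 h treatment, single concentration, percent growth endpoint.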 Values without a mark were called inactive. Activity calls are given as the source filed them. How the source made its calls: active means growth percent below 10; inactive means the rest.

The subject of one assay is TK-10 renal. As to the kind of experiment: NCI-60 one-dose screen, 48 h (100 = growth as untreated, 0 = no growth, -100 = all killed). The note with it: 10 µM unless noted.
As to `CCNC(=O)CCCCC(=O)c1c(C)[nH]c(/C=C2\N=C(c3ccc[nH]3)C=C2OC)c1C`, the growth is -61.6% (active).

With `CC(=O)OCC1OC(OCC2OC(OC(C)=O)C(OC(C)=O)C(OC(C)=O)C2OC(C)=O)C(OC(C)=O)C(OC(C)=O)C1OC(C)=O` (stereo unspecified), the growth is 106%.

Consider `Clc1ccc([I+]c2ccc(Cl)cc2Cl)c(Cl)c1`, for which the growth was -82.4% (active).

With `CCC(=O)Oc1cc(/C=C/C(=O)O[C@H]2C[C@H]3CN4CCc5c([nH]c6cc(OC)ccc56)[C@@H]4C[C@@H]3[C@@H](C(=O)OC)[C@@H]2OC)ccc1OC`, the growth is 75.2%.

Take `COC1=CC(c2ccc[nH]2)=N/C1=C\c1[nH]c(C)c(C(=O)CCCCC(=O)NCc2ccccc2)c1C`: the growth is 45.8%.

Consider `COc1ccc(-c2nnc(COc3ccc(NS(=O)(=O)c4ccc(OC)cc4)cc3F)o2)cc1`, for which the growth is 80.9%.

As to `CN1CCN(c2ccc3cc(-c4nc5ccccc5[nH]4)c(=O)oc3c2)CC1`, the growth is 119%.

Consider `CCC1=C[C@@H]2CN(C1)Cc1c([nH]c3ccccc13)[C@@](C(=O)OC)(c1cc3c(cc1OC)N(C=O)[C@H]1[C@@](O)(C(=O)OC)[C@H](OC(C)=O)[C@]4(CC)[C@@H]5C[C@@H]5CN5CC[C@]31[C@@H]54)C2`, for which the growth is 49.2%.

Consider `O=S(=O)(c1ccccc1)n1ccc(-c2ccc3c(c2)CCO3)n1`, for which the growth is 76.2%.

With `COC1=CC(c2ccc[nH]2)=N/C1=C\c1[nH]c(C)c(CCCn2cc(CCCCCCCCC[C@@H]3Cc4cc(O)ccc4C4CC[C@]5(C)[C@@H](O)CC[C@H]5C43)nn2)c1C` (stereo partly specified), the growth was 109%.

Consider `CCn1cc(C(=O)O)c(=O)c2cc(F)c(N3CCN(S(=O)(=O)c4ccc(OC)c(OC)c4)CC3)cc21`, for which the growth is 100%.

On to `COc1cc2nc(SCc3cc(OC)c(OC)c(OC)c3)n(Cc3ccccc3)c(=O)c2cc1OC`, for which the growth was 64.3%.

As for `O=[N+]([O-])c1cc(S(=O)(=O)OCC2CO2)ccc1Cl` (stereo unspecified), the growth was 114%.

Take `Nc1c(C(=O)Nc2ccccc2)sc2nc3c(cc12)CCC3`: the growth is 96%.

With `COc1ccc([N+](=O)[O-])c(/C=C/C(=O)c2ccccn2)c1`, the growth is 126%.

For `CC(C(=O)n1cc(-c2ccccc2)c(-c2ccccc2)c1)c1ccccc1` (stereo unspecified), the growth is 98.8%.

Take `CCNCc1ccncc1`: the growth was 99.5%.

In the case of `NCCSC(c1ccccc1)(c1ccccc1)c1ccccc1`, the growth was 54.6%.

As to `O=C(O)c1ccc(-n2c(=O)c3ccccc3c3ccccc3c2=O)cc1`, the growth was 97.9%.

Regarding `COc1cc(/C=C2\C=C(c3ccc(F)cc3)N(Cc3ccccc3)C2=O)cc(OC)c1OC`, the growth was 90.3%.

On to `COc1ccc(/C=C2\C(=O)N(C(=O)c3csc(NC(C)=O)n3)N=C2C)cc1`, for which the growth is 102%.

As for `COc1cccc(NC(=O)Cn2cc3c(=O)oc4ccccc4c3n2)c1`, the growth was 111%.

Consider `CNC(C)=O`, for which the growth was 91.1%.

Regarding `C=C1C(=O)O[C@H]2[C@H](O)[C@@H](C)CCC/C(C)=C/CC[C@@]3(C)O[C@@H]3C[C@@H]12`, the growth is 81%.

On to `CC(=O)Nc1ccc(S(=O)(=O)NC(CCC(=O)Nc2ccc(Cl)cc2)C(=O)O)cc1` (stereo unspecified), for which the growth is 95.8%.

As for `Cn1c(C(N)=O)cc2c1-c1nc(NC3CCCCC3)ncc1CCC2`, the growth is 89.4%.

`Cc1nc2sccn2c1-c1csc(Nc2ccccc2Cl)n1`: the growth was 61%.

On to `Cc1ccc(Cn2c(-c3cccs3)nc3ccccc32)cc1`, for which the growth is 89.8%.

Regarding `COC1=CC(c2ccc[nH]2)=N/C1=C\c1[nH]c(C)c(C(=O)CCCCC(=O)Nc2ccccc2)c1C`, the growth was -11.9% (active).

Consider `COc1ccc(-c2cn[nH]c2-c2cc(OC)c3c(c2)OCCO3)cc1`, for which the growth is 57.8%.

Take `COc1ccc(/C=C/c2nc(N3CCOCC3)c3cc(F)c(F)cc3n2)cc1OC`: the growth is 28.8%.

For `O=c1oc2cc(OS(=O)(=O)c3ccc(F)cc3)ccc2c2c1CCCCC2`, the growth was 89.6%.

`CCn1cc(C(=O)O)c(=O)c2cc(F)c(N3CCN(S(=O)(=O)c4ccc(Cl)cc4Cl)CC3)cc21`: the growth is 12.4%.

On to `O=C(CN1CCN(c2cc3c(cc2F)c(=O)c(C(=O)O)cn3C2CC2)CC1)Nc1ccc(C(=O)/C=C/c2ccccc2)cc1`, for which the growth is 39.9%.

As for `O=C(CC(O)c1ccncc1)c1ccccc1` (stereo unspecified), the growth is -30.8% (active).

Regarding `CCn1cc(C(=O)O)c(=O)c2cc(F)c(N3CCN(S(=O)(=O)c4cccc5ccccc45)CC3)cc21`, the growth is 26%.

`CCN(CC)CCCC(C)N=c1cc(Nc2cc(=NC(C)CCCN(CC)CC)c3cc(OC)ccc3o2)oc2ccc(OC)cc12` (stereo unspecified): the growth is -50.2% (active).

On to `NC(=S)NN=C1CCCCC1`, for which the growth is 100%.

The next assay concerns ACHN renal. Described as above. Conditions: 10 µM unless noted.
On to `CCNC(=O)CCCCC(=O)c1c(C)[nH]c(/C=C2\N=C(c3ccc[nH]3)C=C2OC)c1C`, for which the growth was -3.69% (active).

`CC(=O)OCC1OC(OCC2OC(OC(C)=O)C(OC(C)=O)C(OC(C)=O)C2OC(C)=O)C(OC(C)=O)C(OC(C)=O)C1OC(C)=O` (stereo unspecified): the growth is 94.7%.

As for `Clc1ccc([I+]c2ccc(Cl)cc2Cl)c(Cl)c1`, the growth was 29.6%.

In the case of `CCC(=O)Oc1cc(/C=C/C(=O)O[C@H]2C[C@H]3CN4CCc5c([nH]c6cc(OC)ccc56)[C@@H]4C[C@@H]3[C@@H](C(=O)OC)[C@@H]2OC)ccc1OC`, the growth is 46.2%.

As to `COC1=CC(c2ccc[nH]2)=N/C1=C\c1[nH]c(C)c(C(=O)CCCCC(=O)NCc2ccccc2)c1C`, the growth is 50.2%.

On to `COc1ccc(-c2nnc(COc3ccc(NS(=O)(=O)c4ccc(OC)cc4)cc3F)o2)cc1`, for which the growth was 72.1%.

In the case of `CN1CCN(c2ccc3cc(-c4nc5ccccc5[nH]4)c(=O)oc3c2)CC1`, the growth is 89.3%.

Consider `CCC1=C[C@@H]2CN(C1)Cc1c([nH]c3ccccc13)[C@@](C(=O)OC)(c1cc3c(cc1OC)N(C=O)[C@H]1[C@@](O)(C(=O)OC)[C@H](OC(C)=O)[C@]4(CC)[C@@H]5C[C@@H]5CN5CC[C@]31[C@@H]54)C2`, for which the growth is 35.6%.

As for `O=S(=O)(c1ccccc1)n1ccc(-c2ccc3c(c2)CCO3)n1`, the growth was 78.4%.

Turning to `COC1=CC(c2ccc[nH]2)=N/C1=C\c1[nH]c(C)c(CCCn2cc(CCCCCCCCC[C@@H]3Cc4cc(O)ccc4C4CC[C@]5(C)[C@@H](O)CC[C@H]5C43)nn2)c1C` (stereo partly specified), the growth is 40.8%.

`CCn1cc(C(=O)O)c(=O)c2cc(F)c(N3CCN(S(=O)(=O)c4ccc(OC)c(OC)c4)CC3)cc21`: the growth was 93%.

Take `COc1cc2nc(SCc3cc(OC)c(OC)c(OC)c3)n(Cc3ccccc3)c(=O)c2cc1OC`: the growth was 39.2%.

Consider `O=[N+]([O-])c1cc(S(=O)(=O)OCC2CO2)ccc1Cl` (stereo unspecified), for which the growth is 98.5%.

On to `Nc1c(C(=O)Nc2ccccc2)sc2nc3c(cc12)CCC3`, for which the growth is 96%.

Take `COc1ccc([N+](=O)[O-])c(/C=C/C(=O)c2ccccn2)c1`: the growth is 68.9%.

Consider `CC(C(=O)n1cc(-c2ccccc2)c(-c2ccccc2)c1)c1ccccc1` (stereo unspecified), for which the growth is 115%.

As for `CCNCc1ccncc1`, the growth is 108%.

As to `NCCSC(c1ccccc1)(c1ccccc1)c1ccccc1`, the growth is 46.2%.

As for `O=C(O)c1ccc(-n2c(=O)c3ccccc3c3ccccc3c2=O)cc1`, the growth is 103%.

As for `COc1cc(/C=C2\C=C(c3ccc(F)cc3)N(Cc3ccccc3)C2=O)cc(OC)c1OC`, the growth is 73.1%.

In the case of `COc1ccc(/C=C2\C(=O)N(C(=O)c3csc(NC(C)=O)n3)N=C2C)cc1`, the growth was 107%.

Turning to `COc1cccc(NC(=O)Cn2cc3c(=O)oc4ccccc4c3n2)c1`, the growth is 116%.

As for `CNC(C)=O`, the growth was 118%.

With `C=C1C(=O)O[C@H]2[C@H](O)[C@@H](C)CCC/C(C)=C/CC[C@@]3(C)O[C@@H]3C[C@@H]12`, the growth was 96%.

Consider `CC(=O)Nc1ccc(S(=O)(=O)NC(CCC(=O)Nc2ccc(Cl)cc2)C(=O)O)cc1` (stereo unspecified), for which the growth is 75.7%.

`Cn1c(C(N)=O)cc2c1-c1nc(NC3CCCCC3)ncc1CCC2`: the growth was 85.8%.

Take `Cc1nc2sccn2c1-c1csc(Nc2ccccc2Cl)n1`: the growth is 58.9%.

On to `Cc1ccc(Cn2c(-c3cccs3)nc3ccccc32)cc1`, for which the growth is 86.4%.

Turning to `COC1=CC(c2ccc[nH]2)=N/C1=C\c1[nH]c(C)c(C(=O)CCCCC(=O)Nc2ccccc2)c1C`, the growth was 95.8%.

For `COc1ccc(-c2cn[nH]c2-c2cc(OC)c3c(c2)OCCO3)cc1`, the growth is 38%.

Consider `COc1ccc(/C=C/c2nc(N3CCOCC3)c3cc(F)c(F)cc3n2)cc1OC`, for which the growth was 33.1%.

Regarding `O=c1oc2cc(OS(=O)(=O)c3ccc(F)cc3)ccc2c2c1CCCCC2`, the growth was 84.9%.

Take `CCn1cc(C(=O)O)c(=O)c2cc(F)c(N3CCN(S(=O)(=O)c4ccc(Cl)cc4Cl)CC3)cc21`: the growth is -54.6% (active).

On to `O=C(CN1CCN(c2cc3c(cc2F)c(=O)c(C(=O)O)cn3C2CC2)CC1)Nc1ccc(C(=O)/C=C/c2ccccc2)cc1`, for which the growth is 40.1%.

On to `O=C(CC(O)c1ccncc1)c1ccccc1` (stereo unspecified), for which the growth is -28.5% (active).

With `CCn1cc(C(=O)O)c(=O)c2cc(F)c(N3CCN(S(=O)(=O)c4cccc5ccccc45)CC3)cc21`, the growth was -3.57% (active).

For `CCN(CC)CCCC(C)N=c1cc(Nc2cc(=NC(C)CCCN(CC)CC)c3cc(OC)ccc3o2)oc2ccc(OC)cc12` (stereo unspecified), the growth was -14.1% (active).

On to `NC(=S)NN=C1CCCCC1`, for which the growth is 103%.

The values are drawn from PubChem BioAssay (NCI).
